Compounds without any hit were thinned out: in the full panel of roughly 83,000, 20% have a hit.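 Note: values are percent growth. 100 is the growth of untreated cells, values between 100 and 0 indicate rising inhibition; between -100 and 0 indicates cell death.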 A number with no mark means an inactive call. Calls of active or inactive are those of the source. The calls were made as follows: active = growth percent below 10; inactive = the rest.
What was measured:
Experiment in all cases: NCI-60 one-dose screen, 48 h (100 = growth as untreated, 0 = no growth, -100 = all killed)
Details in all cases: 10 µM unless noted
NCI-H23 lung = test system: NCI-H23 lung
NCI-H226 lung = test system: NCI-H226 lung
HOP-62 NSCLC = test system: HOP-62 NSCLC
HOP-92 NSCLC = test system: HOP-92 NSCLC
NCI-H522 lung = test system: NCI-H522 lung
A549/ATCC NSCLC = test system: A549/ATCC NSCLC
786-0 renal = test system: 786-0 renal
COLO 205 colon = test system: COLO 205 colon
DU-145 prostate = test system: DU-145 prostate
K-562 leukemia = test system: K-562 leukemia
MALME-3M melanoma = test system: MALME-3M melanoma
RXF 393 renal = test system: RXF 393 renal
SF-268 CNS = test system: SF-268 CNS
SF-295 CNS = test system: SF-295 CNS
SF-539 CNS = test system: SF-539 CNS
UACC-257 melanoma = test system: UACC-257 melanoma
M14 melanoma = test system: M14 melanoma
NCI-H322M lung = test system: NCI-H322M lung
NCI-H460 lung = test system: NCI-H460 lung
MDA-MB-231 breast = test system: MDA-MB-231 breast

Compound | growth (NCI-H23 lung) | growth (NCI-H226 lung) | growth (HOP-62 NSCLC) | growth (HOP-92 NSCLC) | growth (NCI-H522 lung) | growth (A549/ATCC NSCLC) | growth (786-0 renal) | growth (COLO 205 colon) | growth (DU-145 prostate) [%] | growth (K-562 leukemia) | growth (MALME-3M melanoma) | growth (RXF 393 renal) | growth (SF-268 CNS) [%] | growth (SF-295 CNS) [%] | growth (SF-539 CNS) | growth (UACC-257 melanoma) [%] | growth (M14 melanoma) | growth (NCI-H322M lung) [%] | growth (NCI-H460 lung) | growth (MDA-MB-231 breast) [%]
O=c1[nH]n(C(=S)N/N=C/c2ccccc2Cl)c(=O)c2ccccc12 | -43.6% (active) | -19.9% (active) | -2.31% (active) | -0.742% (active) | -61.7% (active) | 7.02% (active) | 12.9% | -60.9% (active) | 15.1 | 4.54% (active) | 28.3% | -57.7% (active) | 28.5 | 15.9 | -20.2% (active) | 37.2 | -41.9% (active) |  |  | 
CCN(CC)c1ccc(/C=N/Nc2nc(-c3ccc(C)cc3)cs2)c(O)c1 |  | 63.7% | 109% | 108% | 65.2% | 92.2% | 96.2% | 110% | 97.6 | 62.1% | 105% | 87.1% | 105 | 93.6 | 106% | 95.2 | 99.7% | 98.1 | 111% | 99.6
CC1(C)CC[C@]2(C(=O)O)CC[C@]3(C)C(=CCC4[C@@]5(C)C[C@@H](O)[C@@H]6OC(c7cccc(Br)c7)OC[C@@]6(C)C5CC[C@]43C)C2C1 (some centres undefined) |  | 46.4% | 47.6% | 25.2% | 16.3% | 23% | 52.7% | -31.4% (active) | 32.5 | 16% | 73.9% | 71.3% | 47.5 | 33 | 54.6% | 53.1 | 53.2% | 38.7 | 20.2% | 71.2
COc1ccc(NC(=O)Nc2ccc(OCc3ccc(F)cc3)cc2)cc1 |  | 12.4% | 44.5% | 21.3% | 65.1% | 58.9% | 29.3% | 97.7% | 88.5 | 82.6% | 62.3% | 35% | 61.3 | 102 | 0.894% (active) | 85.9 | 77% | 65.8 | 46% | 53.5
Cn1cc(-c2nc(N)nnc2-c2c[nH]c3ccc(Br)cc23)c2cc(Br)cnc21 |  | 11.9% | 17.8% | -6.93% (active) | -47.4% (active) | 12.5% | -10.9% (active) | -85.3% (active) | 14.2 | 0.943% (active) | 4.82% (active) | -8.55% (active) | 10.9 | 11.4 | -9.44% (active) | 47.3 | 0.895% (active) | 37.8 | -25% (active) | 11.4
Cc1ccc(-c2nc(C#N)c(S(=O)(=O)N3CCN(S(=O)(=O)c4ccc(Cl)cc4)CC3)o2)cc1 |  | 87.6% | 63% | 94.6% | 71.2% | 94.3% | 49.1% | 124% | 97.4 | 56.9% | 79.1% | 56.6% | 75.8 | 110 | 70.5% | 89.5 | 91.5% | 97.1 | 99.6% | 90.9
O=C(Cn1c(/C=C/c2ccccc2)nc2ccccc2c1=O)Nc1ccccc1 | 90.2% | 60% | 57.5% |  | 57.2% | 38.2% | 1.52% (active) | 79.3% | 74.8 | 93.2% | 69.9% | 8.81% (active) | 91.4 | 70.7 | 70.2% | 104 | 102% |  | 43.2% | 24.8
CCOC(=O)C1=C(N)N(c2ccccc2)C2=C(C(=O)CC(C)(C)C2)C1c1ccc([N+](=O)[O-])cc1 (centres undefined) |  | 88% | 99% | 106% | 79.2% | 91.5% | 93.7% | 101% | 106 | 83.7% | 120% | 101% | 106 | 96.2 | 94.3% | 112 | 99.5% | 97.9 | 89.8% | 97.4
